Assay outcomes as filed in PubChem BioAssay.
NCOA1 inh: SRC1 coactivator transcriptional activity inhibitors, primary screen, cell-based, luminescence. Nuclear receptor coactivator 1 (Homo sapiens), Q15788. HEK293 GAL4-SRC1 luciferase reporter. inhibition, % at 3.6 µM. 360,000 tested, 0.12% active. AID 588354, 2011;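 active = inhibition above the campaign mean plus 3 SD, with each screening campaign given its own cutoff, cut at about 60% in these data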;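 note: 0% = DMSO treated cells and 100% = gossypol at 36 µM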
COUP-TFII inh: NR2F2 transcriptional activity inhibitors, primary screen, cell-based, luciferase reporter, HEK293T, luminescence; inhibition, % at 8.6 µM; HEK293T NGFI-A luciferase reporter; 370,000 tested, 0.7% active; AID 686940, 2013;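 active = inhibition above a per-plate cutoff, mean inhibition of test wells between control levels plus 3 SD, cut at about 38% in these data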;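 note: cells cotransfected with COUP-TFII expression vector driving the NGFI-A reporter; 0% = median of COUP-TF2 test wells and 100% = reporter-only cells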
SRC3 inh: SRC3 coactivator transcriptional activity inhibitors, primary screen, cell-based, luminescence | Nuclear receptor coactivator 3 (Homo sapiens), Q9Y6Q9 | HEK293 GAL4-SRC3 luciferase reporter | inhibition, % at 3.6 µM | 360,000 tested, 0.17% active;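 active = inhibition above a per-campaign cutoff, the mean of all compounds plus 3 SD, cut at about 60% in these data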;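 note: 0% = DMSO-treated cells and 100% = gossypol-treated cells at 36 µM; higher means less SRC3-driven luciferase light from the GAL4 reporter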
NR5A2 inv ag: LRH-1 (NR5A2) inverse agonists, primary screen, cell-based, luminescence, HEK293T, StAR-luciferase reporter; Nuclear receptor subfamily 5 group A member 2 (Homo sapiens), O00482; LRH-1 transfected, 24 h; inhibition, % at 3.6 µM; 360,000 tested, 0.13% active;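 active = inhibition above the mean inhibition of all tested compounds plus 3 SD, cut at about 73% in these data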;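 note: 0% = DMSO wells and 100% = reporter-only cells lacking LRH-1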
SRC2 inh: inhibition of GAL4-SRC2 driven luciferase reporter, primary screen, SRC2 inhibitor project, cell-based, luminescence. Nuclear receptor coactivator 2 (Homo sapiens), Q15596. HEK293 GAL4-SRC2 luciferase reporter. inhibition, % at 9 µM. 370,000 tested, 0.17% active;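 active = inhibition above the mean inhibition of all tested compounds plus 3 SD, set per campaign, cut at about 52% in these data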;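 note: 0% = DMSO treated cells and 100% = cells given Gossypol at 36 µM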
GalR3 antagonist: GalR3 antagonists in HEK293 cells, primary screen, cell-based, fluorescence readout; HEK293 GalR3-CNG cAMP membrane potential fluorescence; galR3 body fused to GalR1 C-terminus; inhibition, % at 3 µM; 360,000 tested, 0.44% active;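 active = inhibition above the screen-wide average plus 3 SD, cut at about 13% in these data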;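 note: forskolin and galanin both at EC90 stimulate the cells; cAMP rise reported by CNG channel membrane potential dye signal; 0% = forskolin plus galanin with DMSO and 100% = forskolin alone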
Active calls of the source: *; i = inactive; . = no result given. A selection: hits, their analogues and other compounds. The true share with any hit is near 1.1%.

SMILES	NCOA1 inh	COUP-TFII inh	SRC3 inh	NR5A2 inv ag	SRC2 inh	GalR3 antagonist
O=C(COc1ccccc1[N+](=O)[O-])Nc1cccc(Cl)c1N1CCOCC1	-17	30	18	19	0	-5
Cc1cc(N(CCO)CCO)nc(-n2nc(C)cc2C)n1	4	-8	13	-8	16	5
COCCN(C(=O)CCl)C(C(=O)NC1CCCCC1)c1ccccc1C (stereo not drawn)	22	-12	59	28	54*	-4
COc1ccccc1-n1cc([C@@H]2C[C@H]3CN(c4ccccc4)C(=O)[C@]34CCCN24)cn1	55	7	64*	53	-32	-4
CCCCNC(=O)N(c1c(N)n(Cc2ccccc2)c(=O)[nH]c1=O)C1CCCC1	-11	12	0	13	7	-3
CCOc1cc2c(cc1OCC)C(c1ccc(OC)cc1)N(c1ccccc1)C(=O)C2 (stereo not drawn)	-28	3	-33	76*	-21	4
CCCS(=O)(=O)Nc1ccc(Nc2c3ccccc3nc3ccccc23)c(OC)c1	66*	-68	70*	33	-25	-6
CC(C)CCCCCCCCCCCCC(=O)NCC(=O)NC1C(O)C(O)C(Nc2ncnc3nc[nH]c23)OC1C(O)CO (stereo not drawn)	95*	.	93*	99*	.	.
Brc1ccc2c(c1)CN1CCCC1=N2	61*	11	39	45	-1	-11
CCN1/C(=C/c2ccc3ccccc3[n+]2CC)C=Cc2ccccc21	68*	75*	87*	98*	12	53*
Cc1ccc(CN2CCc3c(OCc4ccc(F)cc4)cccc3C2=O)cc1	10	22	16	3	13	-6
Nc1cc(S(=O)(=O)N2CCCCC2)ccc1N1CCOCC1	0	15	12	12	9	3
Cc1oc(-c2ccc(Cl)cc2)nc1CN1CCC(C(=O)N2CCN(Cc3ccccc3)CC2)CC1	3	39*	2	-5	-12	-5
CC(C)(C)C(=O)Nc1ccc(N2CCN(c3ccc(C(F)(F)F)cn3)CC2)nc1	2	0	6	-9	11	-4
S=c1[nH]nc(C2CCCCC2)n1/N=C/c1ccncc1	71*	24	69*	16	46	-4
O=C(NC(Cc1ccccc1)C(=O)O)/C(=C\c1ccc(F)cc1)NC(=O)c1ccco1 (stereo not drawn)	-5	8	2	-9	-11	-8
COc1ccc(CNC(=O)COC(=O)c2cc(-c3ccc(Cl)s3)nc3ccccc23)cc1	-23	8	83*	-19	4	2
COc1cccc(N2C(=O)CC(NNC(=O)c3cccs3)C2=O)c1 (stereo not drawn)	-5	13	2	-25	100*	-9
O=C1CCC/C1=C/Nc1cccc(F)c1	-17	-10	-3	3	-38	-5
O=C(N/N=C/c1cc2c3c(c1O)CCCN3CCC2)c1ccccc1O	66*	-28	68*	63	7	8
CC1=CC(C)(C)Nc2ccc(OC(=O)C(C)N3C(=O)c4ccccc4C3=O)cc21 (stereo not drawn)	-8	18	6	12	63*	-2
O=C(N/N=C/c1cc(Br)ccc1O)c1ccncc1	38	-15	70*	11	8	-5
C[C@H](Cc1ccccc1)Nc1ncnc2c1ncn2[C@@H]1O[C@H](CO)[C@@H](O)[C@H]1O	-52	-73	-39	13	-36	.
CC1CCc2nc(NC(=O)c3ccc(S(=O)(=O)N4CCCc5ccccc54)cc3)sc2C1 (stereo not drawn)	6	3	2	-3	-6	-7
OCC1OC(n2ccc3c2ncn2ncnc32)C(O)C1O (stereo not drawn)	62*	15	53	65	37	-7
SMILES	NCOA1 inh	COUP-TFII inh	SRC3 inh	NR5A2 inv ag	SRC2 inh	GalR3 antagonist
Cc1ccc(/C=C2/SC(=S)N(CCCC(=O)Nc3cc([N+](=O)[O-])ccc3O)C2=O)cc1	-28	24	14	3	55*	-2
O=C(Nc1ccc([N+](=O)[O-])cc1)c1ccc(Cn2cc([N+](=O)[O-])cn2)cc1	54	0	48	78*	-26	-1
Clc1ccc(SCNc2ccccc2Cl)cc1	-49	39*	-4	15	5	-4
COc1cccc2c1C1COC3C4CC(C(=O)O)C(C(C2)N13)N4C (stereo not drawn)	21	-20	5	88*	22	-4
FC(F)Oc1ccc(-c2c[n+]3c(n2-c2ccccc2)CCCCC3)cc1	5	-21	13	-2	11	-3
CN(C)S(=O)(=O)c1ccc(C(=O)Nc2nnc(-c3cccs3)o2)cc1	-7	-1	-5	-17	-3	2
Cc1c(CCC(=O)NCCCCCC(=O)O)c(=O)oc2c(C)c3oc4c(c3cc12)CCCC4	-21	-2	5	2	10	8
NC(=O)COc1ncnc2scc(-c3ccc(F)cc3)c12	4	5	-5	-11	-13	5
Cc1ccc(/C=C2\SC(=S)N(CCCC(=O)Nc3ccc(O)cc3)C2=O)cc1	23	31	47	9	67*	-2
O=C1CCCc2ccc3ccccc3c21	-8	-3	-17	-15	-27	-5
C=C1C(=O)[C@]23C[C@H]1CCC2[C@@]1(C)C(C[C@@H]3O)[C@](C)(C(=O)OC)CC[C@@H]1O (stereo partly drawn)	43	27	40	48	64*	11
CSCCC(NC(=O)CCC(=O)OCC(=O)[C@@]1(O)CCC2[C@@H]3CCC4=CC(=O)C=C[C@]4(C)C3[C@@H](O)C[C@@]21C)C(=O)O (stereo partly drawn)	-23	-6	-40	19	-31	-10
CC(=O)Nc1nc(-c2ccc3c(c2)CCN3S(C)(=O)=O)cs1	-32	-28	-61	-49	-42	-5
O=C(N/N=C\c1ccc(Cl)cc1)C1=NOC2COC3(CCN(c4ccc([N+](=O)[O-])cc4)CC3)OCC12 (stereo not drawn)	-6	13	2	-28	-3	0
Cc1ccc(-c2nc(CSCC(=O)N3CCN(c4ccccn4)CC3)c(C)o2)cc1	-5	47*	-1	32	3	9
NC(=O)c1ccccc1NC(=O)COc1ccc2c(c1)OCO2	-75	-27	-98	-141	-57	-8
COc1ccccc1NC(=O)COC(=O)c1ccc([N+](=O)[O-])s1	-40	-26	12	2	21	13*
Clc1ccc(CNc2cnccn2)cc1	13	-8	0	9	5	-2
N=c1c2c(-c3ccccc3)c(-c3ccccc3)n(Cc3ccccc3)c2ncn1CCO	52	15	69*	50	-52	-11
